In the library only some 3.5% were active in any assay of this set; here they are far more common.
GPR151 ag: human GPR151 activation; Q8TDV0; PathHunter beta-arrestin GPR151 cells, luminescence; activation, % at 11.2 µM; actives 1% (n = 650,000); AID 1508602; in the data active = activation above about 4.9%
Target sequence (Q8TDV0 whole entry, looked up): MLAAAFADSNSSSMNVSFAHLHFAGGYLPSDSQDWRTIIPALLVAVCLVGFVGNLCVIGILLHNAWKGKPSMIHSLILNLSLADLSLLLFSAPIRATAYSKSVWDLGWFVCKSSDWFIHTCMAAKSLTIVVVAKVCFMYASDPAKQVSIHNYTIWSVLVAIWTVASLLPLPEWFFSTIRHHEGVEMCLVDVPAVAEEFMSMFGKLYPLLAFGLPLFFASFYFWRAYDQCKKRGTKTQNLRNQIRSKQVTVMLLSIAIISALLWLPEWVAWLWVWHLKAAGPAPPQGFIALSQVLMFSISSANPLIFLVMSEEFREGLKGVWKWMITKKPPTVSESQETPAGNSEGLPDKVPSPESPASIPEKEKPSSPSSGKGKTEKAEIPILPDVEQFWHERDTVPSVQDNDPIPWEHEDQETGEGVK
FBW7 act: human FBW7 E3 ligase activation, primary screen. normalized activity (activation), % at 26.1 µM. Q969H0. AID 1259310. actives 0.13% (n = 650,000). AlphaScreen FBW7–phospho-cyclin E peptide binding, activator screen; in the data active = normalized activity above about 1.9%;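 also: purified mutant Fbw7 with reduced substrate affinity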
TEAD-YAP block: TEAD-YAP interaction inhibition | HEK-TIYL cells, TEAD-Gal4/YAP UAS-luciferase luminescence | inhibition, % at 9.12 µM | actives 1.4% (n = 640,000); in the data active = inhibition above about 32%
MITF inh: human MITF inhibition, primary screen. O75030. AlphaScreen MITF homodimerization, bead proximity signal. AID 1259374. inhibition, % at 2.6 µM. actives 0.91% (n = 650,000); in the data active = inhibition above about 50%
GPR151 conf act: human GPR151 activation, confirmation screen; shares compounds with GPR151 ag; GPR151 PathHunter beta-arrestin cells, luminescence, 90 min; % of EA-reagent control over plate median; activation, % at 11.2 µM; 6,700 tested, under 10 active; AID 1508609;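 active = mean percent activation across replicates above the confirmation screen cutoff of 4.91%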
GPR119 counter: GPR119 activation, counter-screen for GPR151 activators. GPR119 PathHunter beta-arrestin cells, luminescence, 90 min; 0 = compound-well median, 100 = enzyme-acceptor control. activation, % at 11.2 µM. actives 0.3% (n = 6,700). shares compounds with GPR151 ag;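 active = mean percent activation in the counterscreen above 29.09%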;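 also: counterscreen on off-target GPR119 to flag nonselective hits from the GPR151 activator screen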
Numbers stand for hits.

`CC(Cn1cccn1)C(=O)N1CCC(CO)(CCc2ccccc2)CC1` (centres undefined) gave GPR151 ag inactive, FBW7 act inactive, TEAD-YAP block inactive and MITF inh inactive.
`COc1cc(NC(=O)CSc2nnnn2-c2ccc(OC)c(OC)c2)cc(OC)c1` gave GPR151 ag 5.0, FBW7 act inactive, TEAD-YAP block inactive, MITF inh inactive, GPR151 conf act inactive and GPR119 counter inactive.
N#Cc1ccc(CSc2nnc(-c3cccc(S(=O)(=O)N4CCCCC4)c3)o2)cc1 was read as GPR151 ag 8.7, FBW7 act inactive, TEAD-YAP block inactive, MITF inh inactive, GPR151 conf act inactive and GPR119 counter inactive.
`Nc1nccc(-c2cnc3nc(C4COc5ccc(C(=O)NCCc6cccnc6)cc5C4)[nH]c3c2)n1` (centres undefined) gave GPR151 ag inactive, FBW7 act inactive, TEAD-YAP block inactive and MITF inh inactive.
Screening CC1=CC(C)(C)N(S(=O)(=O)c2ccc(Cl)cc2)c2c(C)cc(C)cc21 returned GPR151 ag inactive, FBW7 act inactive, TEAD-YAP block inactive and MITF inh inactive.
Screening CCS(=O)(=O)N(CC(=O)N1CCCCC1)c1ccc(OC)cc1 returned GPR151 ag inactive, FBW7 act inactive, TEAD-YAP block inactive and MITF inh inactive.
`COc1ccccc1NC(=O)CSc1nnc(C)c(=O)n1N` gave GPR151 ag inactive, FBW7 act inactive, TEAD-YAP block inactive and MITF inh inactive.
COc1cc(NC(=O)c2cc(Br)ccc2Cl)ccc1N1CCCC1=O was read as GPR151 ag 5.0, FBW7 act inactive, TEAD-YAP block inactive, MITF inh inactive, GPR151 conf act inactive and GPR119 counter inactive.
For Cc1cc(OCC(=O)NCc2cccnc2)ccc1[N+](=O)[O-] the results were GPR151 ag 5.2, FBW7 act inactive, TEAD-YAP block inactive, MITF inh inactive, GPR151 conf act inactive and GPR119 counter inactive.
For O=C(Nc1cccnc1)c1cccs1 the results were GPR151 ag 8.9, FBW7 act inactive, TEAD-YAP block 40, MITF inh inactive, GPR151 conf act inactive and GPR119 counter inactive.
Screening Cc1nn(C)c(C)c1-c1nc(NCCO)c2ncn(-c3ccccc3)c2n1 returned GPR151 ag 5.2, FBW7 act inactive, TEAD-YAP block inactive, MITF inh inactive, GPR151 conf act inactive and GPR119 counter inactive.
For COc1ccc(C(Nc2cccc(C)n2)c2ccc3cccnc3c2O)cc1 (centres undefined) the results were GPR151 ag 6.7, FBW7 act inactive, TEAD-YAP block 88, MITF inh inactive, GPR151 conf act inactive and GPR119 counter inactive.
C=CCN1CC(C(=O)N2CCC(CO)(CCc3ccccc3)CC2)CC1=O (centres undefined) was read as GPR151 ag inactive, FBW7 act inactive, TEAD-YAP block inactive and MITF inh inactive.
Screening O=[N+]([O-])c1ccc2c(c1)CN(Cc1ccccc1)CO2 returned GPR151 ag inactive, FBW7 act inactive, TEAD-YAP block inactive and MITF inh inactive.
Screening COC(=O)COc1ccc(NS(=O)(=O)c2ccc(NC(C)=O)cc2)cc1 returned GPR151 ag inactive, FBW7 act inactive, TEAD-YAP block inactive and MITF inh inactive.
Screening Cc1csc2ncc(C(=O)N3CCc4ccccc43)c(=O)n12 returned GPR151 ag 7.9, FBW7 act inactive, TEAD-YAP block inactive, MITF inh inactive, GPR151 conf act inactive and GPR119 counter inactive.
For COc1cccc(N2CCN(C(=O)C3=C(C)C(=O)OC34CCCCC4)CC2)c1 the results were GPR151 ag 5.6, FBW7 act inactive, TEAD-YAP block inactive, MITF inh inactive, GPR151 conf act inactive and GPR119 counter inactive.
O=[N+]([O-])c1ccccc1S(=O)(=O)N1CCN(c2ncccn2)CC1 was read as GPR151 ag inactive, FBW7 act inactive, TEAD-YAP block inactive and MITF inh inactive.
Screening Cc1ccc(S(=O)(=O)NNC(=O)c2c(C)cc(C)cc2C)cc1 returned GPR151 ag inactive, FBW7 act inactive, TEAD-YAP block inactive and MITF inh inactive.
Screening O=S(=O)(Nc1ccccc1)c1ccc(NS(=O)(=O)c2c(F)cccc2F)cc1 returned GPR151 ag 5.2, FBW7 act inactive, TEAD-YAP block inactive, MITF inh inactive, GPR151 conf act inactive and GPR119 counter inactive.
